Measurements: PubChem BioAssay AID1508633 (National Center for Advancing Translational Sciences (NCATS), 2021)
Results filed as inconclusive are left out. Activity calls are given as the source filed them. Calls follow the shape of the dose curve; as a rule, active = well fitted inhibition curve with a large enough effect; inconclusive = small, poorly fitted or top-dose-only effect; inactive = no such curve, though single readings can be large or run the other way. Where a SMILES comes first, the peptide text is derived from it. [ ]: non-standard residue; d: D form. The star is where a group is joined. Cbz = O=C(OCc1ccccc1)*; Nva = CCC[CH](N)C(=O)O

Tested on: zebrafish ABCB5 (Abcb5) multidrug transporter
Test: qHTS for characterization and localization of zebrafish homologs of the human ABCB1 multidrug transporter: ABCB5 transfected cells
Details: CellTiter-Glo luminescence viability, 72 h; series mostly up to 46.1 µM
Description: The zebrafish has emerged as a potential model to study the blood-brain barrier (BBB) given its similarities with mammalian systems. However, little information has been available with regard to homologous ATP-binding cassette transporters expressed at the zebrafish BBB. Two transporters that are highly expressed at the human BBB are P-glycoprotein (P-gp, encoded by the ABCB1 gene) and ABCG2 (encoded by the ABCG2 gene). In this study, we focus on characterization of P-gp homologs in the zebrafish, which has two genes that are homologous to human ABCB1 - abcb4 and abcb5. We generated stably-transfected cell lines to determine their substrate specificities. […] Zebrafish abcb4 also colocalized with claudin 5 expression in brain endothelial cells.
A high-throughput screen was performed as previously described on empty vector transfected cells, P-gp-overexpressing MDR-19 cells and cells transfected with full-length zebrafish abcb4 (ZF Abcb4) or abcb5 (ZF Abcb5). Briefly, cells were plated into 1536-well plates at a density of 500 cells/well in 5 uL media. P-gp substrate compounds (approximately 90) selected from our previous study were then added at varying concentrations using a 1536-head pin tool (Kalypsis, San Diego, CA) and plates were incubated at 37C in 5% CO2 for 72 h. CellTiter-Glo reagent (Promega) was dispensed into the wells, incubated for 5 min and luminescence was read on a ViewLux instrument (Perkin-Elmer).
Cytotoxic compounds were defined as those that yielded a curve class of -1.1, -1.2, -2.1, -2.2, -2.3, or -2.4, a maximum response of >50% and an AC50 of < 10 uM. All compounds from screening analysis were tested in Vector (empty vector control), MDR-19 (P-gp overexpressing), zebrafish abcb4 (ZF Abcb4) and abcb5 (ZF Abcb5) expression cell lines.
1. Tobie D Lee, Olivia W Lee, Kyle R Brimacombe, Lu Chen, Rajarshi Guha, Sabrina Lusvarghi, Bethilehem G Tebase, Carleen Klumpp-Thomas, Robert W Robey, Suresh V Ambudkar, Min Shen, Michael M Gottesman, Matthew D Hall. A High-Throughput Screen of a Library of Therapeutics Identifies Cytotoxic Substrates of P-glycoprotein. Mol Pharmacol. 2019, Nov;96(5):629-640.

Compound | activity, negative = inhibition | Potency
C=C1CO[C@@]2(O[C@H]3CC4C5CC=C6C[C@@H](O)C[C@@H](O[C@@H]7OC[C@H](O)[C@H](O[C@@H]8OC[C@@H](O)[C@H](O)[C@H]8O)[C@H]7O[C@@H]7O[C@@H](C)[C@H](OC(C)=O)[C@@H](OC(C)=O)[C@H]7OC(C)=O)[C@]6(C)C5CC[C@]4(C)[C@@H]3[C@@H]2C)[C@@H](O)[C@H]1OC1OC(C)C(O)C(O)C1O (stereo not given in full) | 3.83% [at 8.96 µM] (inactive) | 
CC(C)C[C@H](NC(=O)[C@H](CCc1ccccc1)NC(=O)CN1CCOCC1)C(=O)N[C@@H](Cc1ccccc1)C(=O)N[C@@H](CC(C)C)C(=O)[C@@]1(C)CO1 |  | 166 nM (active)
CC[C@@H]1C(=O)N(C)c2cnc(Nc3ccc(C(=O)NC4CCC(N5CCN(CC6CC6)CC5)CC4)cc3OC)nc2N1C(C)C (stereo not given in full) |  | 1320 nM (active)
Cc1[nH]c2ccccc2c1CCNCc1ccc(/C=C/C(=O)NO)cc1 |  | 590 nM (active)
CN(C)C1CCN(C(=O)c2ccc(NC(=O)Nc3nc(N4CCOCC4)nc(N4CCOCC4)n3)cc2)CC1 |  | 4690 nM (active)
C[C@@H]1O[C@@H](O[C@H]2[C@@H](OC(=O)[C@]34CCC(C)(C)CC3C3=CCC5[C@@]6(C)C[C@H](O)[C@H](O[C@@H]7O[C@H](CO)[C@@H](O)[C@H](O)[C@H]7O[C@@H]7OC[C@@H](O)[C@H](O)[C@H]7O)[C@@](C)(C(=O)O)C6CC[C@@]5(C)[C@]3(C)CC4)OC[C@H](O)[C@@H]2O)[C@H](O)[C@H](O)[C@H]1O[C@@H]1OC[C@@H](O)[C@H](O)[C@H]1O (stereo not given in full) | -6.88% [at 8.96 µM] (inactive) | 
COc1cc2ncn(-c3cc(OCc4ccccc4C(F)(F)F)c(C(N)=O)s3)c2cc1OC |  | 6790 nM (active)
CC[n+]1c(-c2ccccc2)c2cc(N)ccc2c2ccc(N)cc21 |  | 11800 nM (active)
C[C@@H](Oc1cc(-n2cnc3ccc(CN4CCN(C)CC4)cc32)sc1C(N)=O)c1ccccc1C(F)(F)F |  | 4180 nM (active)
Cc1ccc(C(=O)N(CCCN)C(c2nc3cc(Cl)ccc3c(=O)n2Cc2ccccc2)C(C)C)cc1 (stereo not given) |  | 23500 nM (active)
CCCCc1nc2cc(C=CC(=O)NO)ccc2n1CCN(CC)CC |  | 7430 nM (active)
CCn1nnc2c(N3CCOCC3)nc(-c3ccc(NC(=O)Nc4ccc(C(=O)N5CCN(C)CC5)cc4)cc3)nc21 |  | 1870 nM (active)
C[C@@]12O[C@@H](C[C@]1(O)CO)n1c3ccccc3c3c4c(c5c6ccccc6n2c5c31)CNC4=O |  | 5260 nM (active)
CCCC(C=O)NC(=O)C(CC(C)C)NC(=O)C(CC(C)C)NC(=O)OCc1ccccc1 (stereo not drawn) (Cbz-Leu-Leu-[Nva]-aldehyde; configuration not given here) |  | 1870 nM (active)
COC[C@H](NC(=O)c1cnc(C)s1)C(=O)N[C@@H](COC)C(=O)N[C@@H](Cc1ccccc1)C(=O)[C@@]1(C)CO1 |  | 166 nM (active)
CC(=O)O[C@@H]1C[C@H](O)[C@@]23CO[C@@H](O)C1(C)[C@@H]2C[C@@H](O)[C@]1(C)[C@@H]3C(=O)[C@H](OC(C)=O)[C@@]2(C)[C@H](c3ccoc3)C[C@H]3O[C@]321 |  | 1050 nM (active)
Cc1ccc(-c2ncn(-c3ccc(Nc4nccc(-c5cccc(N6CCOCC6)c5)n4)cc3)n2)cn1 |  | 5900 nM (active)
CC[C@@]1([C@@H]2O[C@@H]([C@H]3O[C@@](O)(CO)[C@H](C)C[C@@H]3C)C[C@@H]2C)CC[C@H]([C@]2(C)CC[C@]3(C[C@H](O)[C@@H](C)[C@@H]([C@@H](C)[C@@H](OC)[C@H](C)C(=O)O)O3)O2)O1 |  | 2640 nM (active)
CN(C)c1ccc(C(=C2C=CC(=[N+](C)C)C=C2)c2ccc(N(C)C)cc2)cc1 |  | 935 nM (active)
Cc1ccc(C(=O)N(CCCN)[C@@H](c2oc3cc(Cl)ccc3c(=O)c2Cc2ccccc2)C(C)C)cc1 |  | 23500 nM (active)

Compound | activity, negative = inhibition | Potency
Cc1cc(N)c2ccccc2[n+]1CCCCCCCCCC[n+]1c(C)cc(N)c2ccccc21 |  | 8330 nM (active)
CC(=O)OC1C(=O)C2(C)C(O)CC3OCC3(OC(C)=O)C2C(OC(=O)c2ccccc2)C2(O)CC(OC(=O)C(O)C(NC(=O)c3ccccc3)c3ccccc3)C(C)=C1C2(C)C (stereo not given) |  | inactive
CCN(CC)Cc1ccc(C(=O)N(CCc2ccccc2OC)[C@@H]2CCNC2)cc1 |  | inactive
CCN(CCCO)CCCOc1ccc2c(Nc3cc(CC(=O)Nc4cccc(F)c4)[nH]n3)ncnc2c1 |  | inactive
C/C=C1/NC(=O)C2CSSCCC=CC(CC(=O)NC(C(C)C)C(=O)N2)OC(=O)C(C(C)C)NC1=O (stereo not given) |  | 2090 nM (active)
CC(=O)C1(O)Cc2c(O)c3c(c(O)c2C(OC2CC(N)C(O)C(C)O2)C1)C(=O)c1c(O)cccc1C3=O (stereo not given) |  | 59 nM (active)
COc1cc(N2CCC(O)CC2)ccc1Nc1nc(Nc2ccccc2S(=O)(=O)C(C)C)c2[nH]cnc2n1 |  | inactive
CC(C)C[C@H](NC(=O)[C@@H](NC(=O)c1cccc(-c2ccccc2)n1)[C@@H](C)O)B(O)O |  | 118 nM (active)
COc1cc(C(=O)NC2CCN(C)CC2)ccc1Nc1ncc2c(n1)N(C1CCCC1)CC(F)(F)C(=O)N2C |  | 1180 nM (active)
CN(C)C/C=C/C(=O)Nc1cccc(C(=O)Nc2ccc(Nc3nccc(-c4cccnc4)n3)cc2)c1 |  | 14800 nM (active)
COc1cc2c(NC3CCN(C(C)C)CC3)nc(N3CCCN(C)CC3)nc2cc1OCCOCCN(C)C |  | inactive
C#CCN(Cc1cc2c(=O)n(C)c(CN3CCN(C)CC3)nc2cc1Cl)c1ccc(C(=O)NCc2cccnc2)cc1 |  | inactive
CC[C@@H]1C(=O)N(C)c2cnc(Nc3ccc(C(=O)NC4CCN(C)CC4)cc3OC)nc2N1C1CCCC1 |  | 1320 nM (active)
C#Cc1cccc(Nc2ncnc3cc(OC)c(OCCCCCCC(=O)NO)cc23)c1 |  | 8330 nM (active)
COc1cc2c(NC3CCN(C(C)C)CC3)nc(N3CCCN(C)CC3)nc2cc1OCCCN1CCCC1 |  | inactive
CC(C)C[C@@H](C=O)NC(=O)[C@H](CC(C)C)NC(=O)[C@H](CC(C)C)NC(=O)OCc1ccccc1 (Cbz-Leu-Leu-Leu-aldehyde) |  | 1180 nM (active)
C=CCn1c(=O)c2cnc(Nc3ccc(N4CCN(C)CC4)cc3)nc2n1-c1cccc(C(C)(C)O)n1 |  | 2350 nM (active)
CN(C)C1CCN(C(=O)c2ccc(NC(=O)Nc3ccc(-c4nc(N5CCOCC5)nc(N5CCOCC5)n4)cc3)cc2)CC1 |  | 7430 nM (active)
C=CCNC1=C2CC(C)CC(OC)C(O)C(C)/C=C(\C)C(OC(N)=O)C(OC)/C=C/C=C(\C)C(=O)NC(=CC1=O)C2=O (stereo not given) |  | 11800 nM (active)
CCc1cccc(CC)c1NC(=O)N1Cc2[nH]nc(NC(=O)c3ccc(N4CCN(C)CC4)cc3)c2C1 |  | inactive
